About 810 (0.43%) of roughly 190,000 compounds were called active. This is one part of a sample in which actives are shown more often than they occur. Values without a mark were called inactive. Cut-off read from the data, not from the text of the source: active = inhibition above about 50%; inactive = the rest.

In this assay the target is Mannose-6-phosphate isomerase (Homo sapiens) (UniProt P34949). The experiment in a line: inhibitors of human PMI, primary screen, biochemical, fluorescence intensity, coupled assay (AID 1209).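 Note: plate controls were DMSO vehicle for no effect and wells lacking substrate for full effect.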 The following applies: purified PMI enzyme, at 20 µM, hits give high values.
Sequence of Mannose-6-phosphate isomerase (Homo sapiens) (P34949 whole entry, looked up): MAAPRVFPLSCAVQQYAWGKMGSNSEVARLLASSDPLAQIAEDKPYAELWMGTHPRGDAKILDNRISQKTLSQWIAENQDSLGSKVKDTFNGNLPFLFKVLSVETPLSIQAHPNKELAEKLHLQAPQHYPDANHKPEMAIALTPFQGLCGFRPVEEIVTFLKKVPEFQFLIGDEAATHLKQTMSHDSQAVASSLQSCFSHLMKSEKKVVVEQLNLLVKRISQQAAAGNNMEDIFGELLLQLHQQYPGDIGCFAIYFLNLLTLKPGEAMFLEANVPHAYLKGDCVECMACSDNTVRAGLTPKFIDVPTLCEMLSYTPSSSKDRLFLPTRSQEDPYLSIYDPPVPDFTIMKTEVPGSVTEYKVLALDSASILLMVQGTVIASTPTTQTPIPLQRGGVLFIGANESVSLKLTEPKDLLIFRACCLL
On to `O=C(NCc1cn2ccccc2n1)c1ccccc1`, for which the inhibition is -15.8%.
The figure for `N#Cc1ccc(OCC(=O)NCCc2ccc(S(N)(=O)=O)cc2)cc1` is -7%; for `COc1ccc(Cl)cc1-n1c(N)c(C(N)=O)sc1=S` it is 22.6%.
As to `S=c1sc2c(Cl)ncnc2n1-c1ccccc1`, the inhibition is -30.4%.
Consider `Cc1ccc(Nc2c([N+](=O)[O-])c(=O)n(C)c3ccccc23)cc1`, for which the inhibition is 3.9%.
As to `CC(C)c1ccc(O)c(NC(=S)NC(=O)CCc2ccccc2)c1`, the inhibition is 12.8%.
To `O=C(O)c1ccc(/C=C/c2nc3sc4c(c3c(=O)[nH]2)CCC4)cc1` belongs -3.7%; to `Cc1ccc(-c2nnn(CC(=O)N(CC(=O)NC3CCCC3)c3ccc(F)c(Cl)c3)n2)o1`, -4.8%; to `CCOC(=O)c1c(N)sc(C(=O)OC)c1C`, -6.6%.
On to `Cc1cccc(N2C(=O)SC(SC(=Nc3ccccc3)Nc3ccccc3)C2=O)c1` (configuration not stated), for which the inhibition is 52.5% (active).
The figure for `CCSC1=NC2(CCCCC2)Nc2sc3c(c21)CCCC3` is -35%; for `CCN(CC1COc2ccccc2O1)C(=S)Nc1ccccc1` (configuration not stated) it is 11.9%.
To `Clc1ccccc1Sc1cnc2ccccc2n1` belongs 0.9%.
For `Cc1nn(C2CCS(=O)(=O)C2)c(Cl)c1/C=C/C(=O)OCC(=O)Nc1ccccc1[N+](=O)[O-]` (configuration not stated), the inhibition was 18.2%.
In the case of `COc1ccc(N/C=C2/CCCCC2=O)cc1`, the inhibition is 18.1%.
To `Cc1cccc(NCc2ccc(O)c3ncccc23)c1` belongs 42.5%; to `Cc1ccc2nsnc2c1N`, 8.5%.
The figure for `COC(=O)C(N)Cc1ccc(O)cc1` (configuration not stated) is -4.5%; for `COc1ccc2[nH]c(=S)[nH]c2c1` it is 16.4%.
As for `CCOC(=O)c1sc(=S)n(-c2cc(F)ccc2F)c1N`, the inhibition is 37.9%.
For `COc1ccc(NC(=S)NNC(=O)c2nnn(-c3ccccc3)c2C)cc1`, the inhibition is -2%.
With `Oc1c(C(c2cccs2)N2CCN(c3ccccc3)CC2)sc2ncnn12` (configuration not stated), the inhibition is -6.2%.
`COc1cc(CNc2ccc(N3CCCC3)cc2)cc(Cl)c1OC`: the inhibition was 76.9% (active).
For `O=C(CSc1nnnn1-c1cccc2ccccc12)NC(C(=O)O)(c1ccccc1)c1ccccc1`, the inhibition was -9.3%.
For `CCOC(=O)NC1(NC(C)C)Oc2ccccc2O1`, the inhibition was 12.2%.
The figure for `O=C(NCc1cccnc1)NC1(C(F)(F)F)Oc2ccc(Cl)cc2O1` (configuration not stated) is 22.4%.
On to `CC(=O)/C(CN1CCCCC1)=N\O`, for which the inhibition was -6.1%.
In the case of `COC(=O)C1=C(NC(=O)c2ccc(C)c(C)c2)CCS1`, the inhibition is 3.8%.
`O=S(=O)(Nc1ccc(Cl)cc1)c1ccc(N2CCOCC2)c(NC(=S)NCCN2CCOCC2)c1`: the inhibition was 12.4%.
To `C[C@H]1CN=C2N(CCNC(=O)CCC3CCCCC3)[C@H](Cc3ccc(O)cc3)CN21` belongs 2.5%; to `CCS(=O)(=O)Nc1ccc2[nH]c(=O)[nH]c2c1`, 52.1% (active).
In the case of `Cc1nc(SCC(=O)c2ccccc2)n[nH]1`, the inhibition is 65.9% (active).
For `O=C1NN=C(c2ccccc2)CC1c1ccc(Cl)cc1Cl` (configuration not stated), the inhibition is 4.2%.
In the case of `O=c1ccc2cc3c([nH]c4ccc(Br)cc43)oc-2c1O`, the inhibition was 70.2% (active).
`CCOc1ccc(-c2noc(CCC(N)=O)n2)cc1OCC`: the inhibition was -7.6%.
To `O=C1OC(Nc2cc(Br)cc3cccnc23)c2ccccc21` (configuration not stated) belongs 14.2%; to `N#C/C(=C/c1ccc(CNS(=O)(=O)c2ccccc2)o1)C(=O)NCc1ccccc1`, 7.8%.
The figure for `S=C(NCCN1CCOCC1)N/N=C/c1ccccc1` is 2%; for `COc1cc(C)c(NC(c2ccccc2)c2ccccc2)cc1OC` it is 16.1%.
The figure for `O=C(N/C(=C\c1cccnc1)C(=O)N1CCOCC1)c1ccco1` is -15.9%.
Consider `CC(=O)c1c(C)[nH]c(C(=O)OCC(=O)Nc2cc(Cl)ccc2[N+](=O)[O-])c1C`, for which the inhibition was 9.3%.
On to `O=C1N2CCCc3cccc(c32)C12Nc1ccccc1S2` (configuration not stated), for which the inhibition was 22.1%.
Take `Clc1ccccc1-c1nn2c(COc3ccccc3)nnc2s1`: the inhibition was 9.4%.
Regarding `COCC(C)NC(=O)/C=C/c1ccc(OC)cc1` (configuration not stated), the inhibition was 9.4%.
Consider `CCCC(=O)C1=C(O)C(c2cccc(Oc3ccccc3)c2)CCC1=O` (configuration not stated), for which the inhibition was -21%.
As to `CCOC(=O)c1c(-c2ccc(F)cc2)cn2ccccc12`, the inhibition was 4.3%.
Turning to `CCOC(=O)N1CCN(Cc2ccc(O)c3ncccc23)CC1`, the inhibition was 59.9% (active).
To `COc1cc(C(=O)O)nc2ccccc12` belongs 26.7%; to `COc1ccccc1/C=N/Nc1nncc2ccccc12`, 2.9%.
To `Nc1ccc(N(CCO)CCO)cc1` belongs 4.7%.
As for `CCOC(=O)c1cccc(C(=O)OCC)n1`, the inhibition was 7.8%.
`Nc1ccc2c(c1)OC1(CCCC1)O2`: the inhibition was 6.1%.
To `O=C(NC1CCCCC1)c1sc(=S)n2c1[nH]c(=O)c1ccccc12` belongs 51.2% (active); to `Cc1cc(NC(=S)N(CCCN2CCN(C)CC2)Cc2ccco2)ccc1Cl`, 3.6%.
Regarding `COc1ccc(N2CSC3=C(C#N)C(c4cc(OC)ccc4OC)CC(=O)N3C2)c(OC)c1` (configuration not stated), the inhibition was 53.4% (active).
Regarding `CCOc1cccc(CNc2ccc(O)cc2)c1OCc1ccc(Cl)cc1`, the inhibition is 53.9% (active).
For `O=C(Nc1ccc(S(=O)(=O)Nc2nccs2)cc1)c1cc(-c2ccccn2)nc2ccccc12`, the inhibition was -1.4%.
Consider `CC(C)C(C)NC(=O)COC(=O)c1cccc(C(=O)OCC(=O)NC(C)C(C)C)n1` (configuration not stated), for which the inhibition was 21.9%.
Regarding `CCc1ccc(O)c(N=Cc2cccc(C)c2O)c1`, the inhibition is 18.5%.
As for `CCCCNC(=O)CC1S/C(=N/N=C/c2ccc(OC)cc2)NC1=O` (configuration not stated), the inhibition is -7.8%.
With `CC1=NN(c2ccc(S(=O)(=O)O)cc2C)C(=O)C1`, the inhibition is -63.6%.
Take `COc1cccc(/C=N/NC(=O)Cn2ccnc2C)c1`: the inhibition is 14.6%.
As to `COc1ccc(NC(=O)/C=C/c2ccc(OC)c(OC)c2)cn1`, the inhibition was -4.6%.
With `N#Cc1c(NC(=O)Cn2nc(C(F)(F)F)c3c2CCCC3)sc2c1CCC2`, the inhibition is 56.8% (active).
The figure for `Cc1cc(OCC(O)CN)ccc1Cl` (configuration not stated) is -8.6%; for `O=C(CCc1ccccc1)Nc1cc(C(=O)O)cc(C(=O)O)c1` it is -2%; for `Cc1ccc([N+](=O)[O-])cc1-c1[nH]c(-c2ccc(O)c(O)c2)nc1-c1ccccc1` it is 51.7% (active).

These data come from PubChem BioAssay AID1209 (Sanford-Burnham Center for Chemical Genomics, 2008).
